# RXFP1 agonist: qHTS Assay for Agonists of the Relaxin Receptor RXFP1; Relaxin receptor 1 (Homo sapiens), Q9HBX9; HEK293T-RXFP1 cAMP TR-FRET, 30 min; response scale: percent of porcine relaxin response, buffer zero; Potency, µM (doses to about 57.5 µM), inactives show top-dose activation, most hits filed as activators; 370,000 compounds, 0.3% hits; active = well fitted activation curve with a large enough effect; inconclusive = small, poorly fitted or top-dose-only effect; note: potency is the fitted concentration of half-maximal effect; % is set by controls: 0 for no effect and ±100 for the full control effect; nearly all actives have a fitted effect of over 60% in size
# Target sequence (Q9HBX9 whole entry, looked up): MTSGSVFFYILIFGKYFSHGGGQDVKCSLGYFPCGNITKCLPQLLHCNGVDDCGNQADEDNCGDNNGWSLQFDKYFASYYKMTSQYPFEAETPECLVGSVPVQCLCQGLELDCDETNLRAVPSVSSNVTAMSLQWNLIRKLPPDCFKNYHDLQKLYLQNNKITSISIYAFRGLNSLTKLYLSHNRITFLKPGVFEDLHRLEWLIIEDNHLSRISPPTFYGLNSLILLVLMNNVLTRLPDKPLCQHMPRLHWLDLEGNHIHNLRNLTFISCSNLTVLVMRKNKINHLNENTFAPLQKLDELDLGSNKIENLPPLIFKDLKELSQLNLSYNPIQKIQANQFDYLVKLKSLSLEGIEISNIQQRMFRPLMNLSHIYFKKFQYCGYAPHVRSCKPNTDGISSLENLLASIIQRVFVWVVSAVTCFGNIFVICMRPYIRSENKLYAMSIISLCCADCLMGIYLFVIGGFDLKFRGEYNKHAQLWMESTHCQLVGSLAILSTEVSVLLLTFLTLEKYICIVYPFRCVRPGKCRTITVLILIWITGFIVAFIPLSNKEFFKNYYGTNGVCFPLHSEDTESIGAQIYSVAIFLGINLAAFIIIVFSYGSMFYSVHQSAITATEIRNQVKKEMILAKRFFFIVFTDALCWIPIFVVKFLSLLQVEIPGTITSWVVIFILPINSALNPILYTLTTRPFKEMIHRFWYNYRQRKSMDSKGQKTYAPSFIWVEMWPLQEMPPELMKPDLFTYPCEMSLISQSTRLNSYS
#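 HEK293T cells stably expressing RXFP1 were pretreated with the PDE4 inhibitor Ro 20174, exposed to compounds for 30 min at 37C, lysed, and cAMP was read by TR-FRET. Data normalized to buffer (basal) and 29 nM porcine relaxin (100%).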
# ClpP mod: qHTS Assay for Activators of ClpP. purified B. subtilis ClpP, FRET peptide cleavage, 20 min. Potency, µM (top dose mostly 57.5 µM), inactives show at the top dose activity change, negative = active. 340,000 compounds, 1.9% hits. AID 651965, 2013; active = well fitted falling curve with a large enough effect; inconclusive = small, poorly fitted or top-dose-only effect; inactive = no such curve, though single readings can be large or run the other way; note: potency is the fitted concentration of half-maximal effect; the source files actives as falling curves though it sought activators and does not explain the sign; nearly all actives have a fitted effect of over 65% in size
#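 FRET quenching reversal measured ClpP activation: 10 microg/mL B. subtilis ClpP at pH 8 with the FRET-FV decapeptide, read at 430 nm after 320 nm excitation. The 20-min minus 0-min signal was scaled between DMSO/no-enzyme wells and ADEP (5.8 microM final).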
# gsp antagonist: qHTS for Antagonists of gsp, the Etiologic Mutation Responsible for Fibrous Dysplasia/McCune-Albright Syndrome: qHTS; gsp-mutant cells, cAMP HTRF, 30 min; Potency, µM (highest dose often 76.9 µM), for inactives: at the top dose activity change, negative = inhibition, hits mostly inhibitors; 340,000 compounds, 0.4% hits; AID 624288, 2012; calls by dose curve; cell line not stated here;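 note: intracellular cAMP measured with PDE inhibitor Ro 20-1724 present during compound exposure; potency is the fitted concentration of half-maximal effect; % is set by controls: 0 for no effect and ±100 for the full control effect; nearly all actives have a fitted effect of over 65% in size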
#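 G418-selected cells were plated in DMEM/10% FBS for 16-24 h at 37C, then treated with compounds plus the PDE inhibitor […] (300 uM solution added) for 30 min at 37C. Intracellular cAMP was measured by HTRF after 30 min lysis at room temperature.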
# gsp ag: qHTS for Agonist of gsp, the Etiologic Mutation Responsible for Fibrous Dysplasia/McCune-Albright Syndrome: qHTS. 340,000 compounds, 0.13% hits. gsp mutant cells, cAMP HTRF, 30 min. AID 624287, 2012. Potency, µM (titrated, usually from 76.9 µM), inactives show at the top dose activation (cAMP increase), most hits filed as activators; active = well fitted activation curve with a large enough effect; inconclusive = small, poorly fitted or top-dose-only effect, or another doubt; inactive = no such curve, though single readings can be large or run the other way; cell line not stated here;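 note: phosphodiesterase inhibitor Ro 20-1724 added with compounds to block cAMP breakdown; potency is the fitted concentration of half-maximal effect; nearly all actives have a fitted effect of over 60% in size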
#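 Cells stably selected in G418 were plated at 2000/well, grown 16-24 hr, then given compounds in DMSO with the PDE inhibitor […] (300 uM solution added) for 30 min at 37C; cAMP was read by HTRF.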
# RXFP1 antag: qHTS Assay for Antagonists of the Relaxin Receptor RXFP1; HEK293-RXFP1, relaxin-stimulated cAMP HTRF, 30 min; stronger effect = lower value; activity change, negative = inhibition, % at 57.5 µM; 350,000 compounds, 0.59% hits; AID 1259400, 2018;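 active = activity change of -60% or lower, but not beyond a set lower limit; inconclusive = change between -60% and -40%, or beyond the set limit; inactive = change above -40%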; note: % is set by controls: 0 for no effect and ±100 for the full control effect
# pAkt inh: HTS Assay for Inhibitors of Akt Phophorylation: Primary Screen | activity change, % for hits at 50 µM | AID 651550, 2012 | 360,000 compounds, 0.32% hits | Neuro2A IGF-stimulated pAkt S473 HTRF, 20 min; stronger effect = lower value; in the data active = activity change below about -80%; inconclusive = mostly about -51% to -80%; note: % is set by controls: 0 for no effect and ±100 for the full control effect
#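 Neuro2A cells in DMEM with 0.5% FBS, overnight at 37 deg C, given compound at single 50 µM final, then IGF (6 nM final) for 20 min at 37 deg C. Lysed; phospho-Akt Ser473 by HTRF after 24 h, 665/615 ratio.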
# * = called active by the depositor; i = inactive; ? = inconclusive; nt = no result given; [ ] = remark or other dose. Only some compounds are listed: those with a hit (about 2.7% of all), similar ones and a draw of the others.
SMILES,RXFP1 agonist,ClpP mod,gsp antagonist,gsp ag,RXFP1 antag,pAkt inh
CC(=O)Nc1ccc(NC(=O)COc2ccc(S(=O)(=O)N3CCCC3)cc2)cc1,-0.4%,nt,-4.6%,-2.9%[15.4 µM],-3.6,i
COc1ccc(OCc2ccc(-c3nc(C#N)c(NCc4ccccc4)o3)o2)cc1,2.4%,11.2µM*,nt,nt,-14.5,nt
O=c1[nH]c2cc3c(cc2cc1C(c1nnnn1CC1CCCO1)N1CCCCCC1)OCO3 (configuration not stated),4.4%,nt,nt,nt,nt,nt
CCN(CC)CCNc1ccnc2cc(Cl)ccc12,2.3%,31.6µM*,5.7%,?,0.6,nt
COc1ccc(-c2cc(C(=O)N3CC(C)CC(C)C3)c3ccccc3n2)cc1 (configuration not stated),5.3%,28.2µM*,-11.8%,-1.5%[15.4 µM],-4.9,i
COc1cccc(CC(NC(C)=O)C(=O)NC2CCN(C(=O)C3CC3)CC2)c1OC (configuration not stated),0.3%,0.1%,10.1%,-27.8%,2.0,i
COc1cc(C(=O)Nc2sc(C(=O)N3CCOCC3)c(C)c2C#N)cc(OC)c1OC,4.5%,?,18.2%,-0.3%,3.7,-106.6%*
Cc1ccc(S(=O)(=O)N2CCN(c3nc(-c4cncs4)nc4ccccc34)CC2)cc1,nt,4.0%,nt,nt,nt,nt
Cc1c(-n2c(SCC(=O)O)nnc2-c2ccccc2Cl)c(=O)n(-c2ccccc2)n1C,0.8%,35.5µM*,10.2%,?,-11.0,i
C=CCOc1c(Br)cc(CNc2ccc(NC(=O)CCC)cc2)cc1OCC,1.4%,7.9%,-10.7%,-22.1%,-25.5,-100.4%*
NC(=O)C1(Nc2ccc(C(=O)O)cc2)CCCC1,nt,11.2µM*,12.4%,-58.0%,6.7,i
COc1ccc(-c2ccc(-c3nnn(CC(=O)N4CCOCC4)n3)cc2)cc1,-0.5%,15.8µM*,4.7%,8.3%,-6.6,i
Cc1ccc2nc(-c3ccccc3)cn2c1,3.2%,14.1µM*,3.7%,-11.2%,nt,i
CCOC(=O)C1CCN(C(=O)c2cc3cc4cc(OC)ccc4nc3o2)CC1,2.9%,17.8µM*,-23.7%,-1.0%,-2.7,i
CCOCCCNC(=O)c1cc2cc3cc(OC)ccc3nc2o1,10.0%,3.3%,-5.6%,44.8%,2.7,i
O=C(Cn1cnc2c(cnn2-c2ccc(F)cc2)c1=O)NCC1CCCO1 (configuration not stated),4.9%,-7.6%,9.2%,?,7.2,i
CC1CN(C(=O)c2cc(-c3ccc(Cl)s3)nc3ccccc23)CC(C)O1 (configuration not stated),4.5%,28.2µM*,6.8%,0.0%,?,i
CCOc1ccc(-c2cc(C(=O)N3CCCC3)c3ccccc3n2)cc1,0.0%,14.1µM*,16.1%,-0.8%,-5.4,i
Nc1ccc(-c2nc3ccc(N)cc3s2)cc1,28.5%,nt,-1.0%,8.9%[15.4 µM],10.0,i
O=C(Nc1nnc(Cc2ccc(Cl)cc2)s1)C1CCN(C(=O)c2ccco2)CC1,nt,1.0%,nt,nt,nt,nt
CCNC(=O)c1c(NC(=O)Cc2coc3cc(C)cc(C)c23)sc2c1CCCC2,4.5%,-0.3%,nt,nt,-9.3,nt
Cc1ccccc1NC(=O)c1c(Cl)nc(C)c(Cl)c1C,0.6%,2.0%,8.7%,1.8%[15.4 µM],-1.3,i
O=C(CN1C(=O)c2ccccc2C1=O)NCC1CCCO1 (configuration not stated),14.6%,-0.7%,13.2%,?,3.3,i
OC(c1cccc(CN2CCCCC2)c1)c1ncc(-c2cccc3ccccc23)[nH]1 (configuration not stated),nt,4.0%,nt,nt,nt,i
COC(=O)c1c(NC(=O)COC(=O)C2CCC2)sc(C)c1C,-0.6%,nt,-4.2%,33.4%[15.4 µM],?,i
SMILES,RXFP1 agonist,ClpP mod,gsp antagonist,gsp ag,RXFP1 antag,pAkt inh
CCC[C@H]1COCCS(=O)(=O)N1Cc1ccc(F)cc1,nt,-0.1%,nt,nt,nt,nt
COc1ccc2[nH]c(C)cc2c1,nt,-10.5%,nt,nt,nt,nt
CC(=O)N(Cc1cccnc1)c1cccc(-c2nc3ccccc3s2)c1,-0.4%,14.1µM*,-17.9%,0.1%[15.4 µM],-38.6,i
COc1cc(C(=O)NC(=S)Nc2ccc(Cc3ccncc3)cc2)cc(OC)c1OC,-2.6%,1.6%,31.6µM*,-71.4%,-0.9,i
COc1cccc(-c2nc(S(=O)(=O)c3ccc(C)cc3)c(N3CCCCC3)o2)c1,0.6%,-25.5%,nt,nt,3.8,nt
Clc1cccc(Cl)c1CO/N=C/c1c(-c2ccccc2)nc2n1CCS2,0.8%,25.1µM*,-12.8%,-7.6%,-10.1,nt
Cc1ccc(-n2nc(CO)c(C(=O)NCCCCc3ccccc3)n2)cc1C,0.3%,25.1µM*,nt,nt,-20.0,nt
CCOC(=O)c1nn(-c2ccccc2)c2nc(-c3ccc(OC)cc3)c(C#N)c(=O)n12,7.6%,-7.8%,-11.6%,11.3%,nt,i
Cc1cccc(CS(=O)(=O)c2ncc(Cl)c(C(=O)NCc3ccc4c(c3)OCO4)n2)c1,0.1%,3.6%,-2.5%,0.1%,-86.9*,nt
O=C(c1ccccc1)N(Cc1nc2ccccc2c(=O)[nH]1)C1CCCC1,2.2%,nt,-11.1%,-3.6%[15.4 µM],-21.5,i
CCN(Cc1ccccc1)C(=O)Cn1c(=O)n(-c2ccccc2)c(=O)c2c1c1cc(C)ccc1n2C,8.3%,4.4%,nt,nt,nt,nt
CC(=O)Nc1ccc(S(=O)(=O)NNC(=O)c2cc3c4ccccc4n(C)c3s2)cc1,1.7%,28.2µM*,4.6%,-0.3%,3.2,i
CCCCNc1nc(N(C)c2ccccc2)nc(-n2ccnc2)n1,2.3%,-0.7%,12.8%,0.0%,-18.1,i
O=C(NCCCN1CCCC1=O)c1cc(S(=O)(=O)N2CCN(c3ccccc3)CC2)ccc1Cl,nt,28.2µM*,-9.2%,-1.3%,-3.6,i
COc1ccc2c(c1)c1c(c(=O)n(Cc3ccccc3)c(=O)n1Cc1cc(C)ccc1C)n2C,1.1%,?,nt,nt,nt,nt
COc1ccccc1-c1sc2ccccc2c1-c1ccccc1OC,4.4%,?,-14.4%,nt,nt,i

# Source: PubChem (National Center for Advancing Translational Sciences (NCATS))
